Source: PubChem
HCV inh – blocks hepatitis C virus; Potency, µM (doses to about 41.8 µM), for the others: at the top dose activity change, negative = inhibition, hits mostly inhibitors; AID 651820; Huh7.5.1 HCVcc-Cre infection, luciferase reporter, 44 h; 340,000 tested, 3.4% active; active = well fitted inhibition curve with a large enough effect; inconclusive = small, poorly fitted or top-dose-only effect, or another doubt; inactive = no such curve, though single readings can be large or run the other way
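Seed cells (1,000/well) for 4 h; treat with compound and infect with HCVcc-Cre, moi about 0.5. Incubate 44 h, then detect luciferase activity.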
VACV Venus inh – vaccinia inhibition (Venus reporter); Vaccinia virus Venus reporter expression, fluorescence; Potency, µM (highest dose often 36.5 µM), for the others: at the top dose activity change, negative = inhibition, hits mostly inhibitors; 330,000 tested, 0.46% active; calls by dose curve; tested in A549 cells; also: nearly all actives have a fitted effect of over 30% in size
LASV entry inh – Lassa virus entry inhibition. AID 540256. Potency, µM (series often up to 37.9 µM), for inactives: top-dose activity change, negative = inhibition, usual class: inhibitors. 300,000 tested, 1.2% active. Lassa virus pseudotype entry inhibition, cell reporter; calls by dose curve; tested in HEK293 cells; also: nearly all actives have a fitted effect of over 50% in size
Marburg entry inh – blocks Marburg virus binding to or entry into cells; Potency, µM (titrated, usually from 37.8 µM), without a hit: at the highest dose activity change, negative = inhibition, actives largely listed as inhibitors; 300,000 tested, 1.8% active; AID 540276; Marburg virus pseudotyped entry inhibition, cell reporter; calls by dose curve; tested in HEK293 cells
VACV mCherry inh – vaccinia inhibition (mCherry reporter). Vaccinia virus mCherry reporter infection, fluorescence. Potency, µM (doses to about 36.5 µM), for inactives: at the highest dose activity change, negative = inhibition, actives largely listed as inhibitors. 310,000 tested, 0.63% active. AID 720579; calls by dose curve; tested in A549 cells; also: nearly all actives have a fitted effect of over 35% in size
The depositor's hits bear a star; i = inactive; ? = inconclusive; . = no result given; ! = a repeat was not active; [ ] = another dose, or the depositor's remark. An excerpt weighted towards active compounds, which were near 4.6% of everything screened. % is scaled to controls: 0 for no effect and ±100 for the full control effect; potency is read from the fitted curve at half-maximal effect.

SMILES	HCV inh	VACV Venus inh	LASV entry inh	Marburg entry inh	VACV mCherry inh
CC(=O)Nc1cccc(-c2nnc(SCC(=O)c3cc([N+](=O)[O-])ccc3Cl)o2)c1	.	-13%	-13%[46.1 µM]	-11%[46.1 µM]	-21%
CC(=O)Nc1ccc(NC(=O)C(NC(=O)C2CCC(C)CC2)C(C)C)cc1 (stereo unspecified)	.	-5%	11%[46.1 µM]	?	-6%
Cc1cc(C)c2sc(NNC(=O)c3ccc(S(=O)(=O)N4CCc5ccccc5C4)cc3)nc2c1	2.8µM*	7.9µM*	12µM*	?	4.5µM*
O=C1NC[C@H](Cc2ccccc2)N(C[C@@H]2CCCN2C[C@H](Cc2ccccc2)N2C[C@H](Cc3ccccc3)N(CC3CCCCC3)C(=O)C2=O)C1=O	.	-14%	.	.	7%
C#CCN1C(=O)[C@]2(OC[C@@H]3Cc4ccccc4[C@@H]3C=C2C)c2ccccc21	.	.	-19%[14.3 µM]	3%[14.2 µM]	.
O=C(C1=NC2=C(CCCC2)CC1)C1CCCCN1 (stereo unspecified)	.	.	.	3%[46.1 µM]	.
O=C(NCC1CCCO1)c1cc2ccccc2cc1O (stereo unspecified)	-8%	-15%	?	-7%	-18%
[O-]/C(=C(\C(=S)Nc1ccc(Cl)cc1)[n+]1ccccc1)c1ccc(OC(F)F)cc1	11µM*	.	.	.	.
CCCC(=O)Nc1cccc(NC(=O)c2ccc([N+](=O)[O-])cc2Cl)c1	7.9µM*	-13%	0%	-7%	i
Cn1c(=O)c2c(nc(N3CCN(c4ccccn4)CC3)n2Cc2ccccc2Cl)n(C)c1=O	?	.	21µM*	?	.
CCOC(=O)c1nc(NNC(=O)c2ccc([N+](=O)[O-])cc2)sc1C	?	?	?	8.9µM*	?
COc1ccccc1N(CC(=O)NCCSCc1ccc(C)cc1)S(=O)(=O)c1ccccc1	13µM*	.	.	.	.
C=C[C@@]1(C)CC[C@H](O)[C@H]2C(=O)CCC[C@H]21	.	.	.	-28%[14.2 µM]	.
CN(C)c1ccc(/C=C/c2cc(Cl)nc3ccccc23)cc1	.	-17%	.	.	i
S=c1[nH]nc(-c2cc(-c3ccccc3)n[nH]2)n1/N=C/C(Br)=C/c1ccccc1	?	?	?	?	14µM*
CC(C)OC(=O)c1cc2c(ccn2C)n1CC(=O)N(Cc1ccccc1)c1ccc(F)cc1	?	-19%	5µM*	5.2µM*	?
COc1cc2nc(N3CCCN(C)CC3)nc(NC3CCN(Cc4ccccc4)CC3)c2cc1OC	.	11µM*!	1.8µM*	?	?
Cc1cc(CNC(=O)c2cnn(-c3ncc4c(n3)-c3ccccc3CCC4)c2C2CC2)on1	.	-8%	.	.	i
O=C(NCCN1CCOCC1)c1cnn2c(-c3ccccc3)cc(-c3ccccc3)nc12	11µM*	.	-30%	-29%	.
CC(C)Oc1ccc(C(=O)N(Cc2ccco2)c2ccccn2)cc1	.	-2%	-6%[46.1 µM]	6%[46.1 µM]	-12%
C=C1CC(COc2ccc3c(C)c(Cl)c(=O)oc3c2)(c2ccccc2)OC1=O (stereo unspecified)	?	11µM*	10µM*	7.1µM*	10µM*
COC(=O)C1=CN(Cc2ccc(OC)cc2)C=C(C(=O)OC)C1c1ccsc1	-19%	-3%	10µM*	?	-8%
Cc1noc(C)c1CSc1nc2ccccc2c(=O)n1-c1ccccc1	4µM*	-22%	?	?	.
O=C1NC(=O)C(Cc2ccccc2)(C2CCN(Cc3cccn3-c3cccnc3)CC2)N1 (stereo unspecified)	.	-10%	.	.	-2%
CCN1C(=O)[C@@H]2[C@H]3[C@H](O)[C@H](O)CC(=NOC[C@@H](C)[C@H](OCc4ccccc4)C(C)C)[C@@H]3CC[C@H]2C1=O	.	.	13%[14.3 µM]	1%[14.2 µM]	.
SMILES	HCV inh	VACV Venus inh	LASV entry inh	Marburg entry inh	VACV mCherry inh
COc1cc2cc(-c3ccc(O)cc3O)nc(C)c2cc1OC	5.6µM*	1%	?	?	-20%
O=S(=O)(Nc1cc2nc3ccccc3nc2n1Cc1ccccc1)c1ccc(Cl)cc1	?	-4%	7.3µM*!	?	i
Nc1c(C(=O)Nc2nc3ccccc3s2)sc2nc(-c3cccs3)ccc12	?	.	6.5µM*	5.8µM*	.
COCc1nc2ccccc2n1Cc1ccc(C(C)(C)C)cc1	.	-18%	23%[46.1 µM]	.	-13%
NC(=O)[C@H]1CC2(CC(c3cccc(NC(=O)COc4ccc(Cl)cc4)c3)=NO2)CN1C(=O)c1ccc(Cl)cc1 (stereo partly specified)	-30%	11µM*	.	.	11µM*
COc1cc(NC(=O)C(CCSC)NS(=O)(=O)c2ccc3c(c2)oc(=O)n3C)cc(OC)c1 (stereo unspecified)	.	-7%	20%[46.1 µM]	.	-1%
CCc1nc2ccccc2c(C(=O)OCC(=O)Nc2cccc(S(=O)(=O)N3CCOCC3)c2)c1C	11µM*	.	?	4.6µM*	.
Clc1ccc(OCCN2CCCCC2)c(Cl)c1	-14%	-13%	0%	?	-4%
Fc1ccccc1SCc1nnc(-c2ccccc2Br)o1	-27%	-1%	?	5µM*	-9%
Cc1ccc(-c2n[nH]c(=S)n2/N=C/C=C/c2ccccc2[N+](=O)[O-])cc1	18%	-7%	13µM*	7%	-20%
O=C(NCc1ccco1)c1cccc(S(=O)(=O)N2CCc3ccccc32)c1	-13%	-24%	-20%	?	-3%
COc1cc2c(cc1NC(=O)c1cccc([N+](=O)[O-])c1C)oc1ccccc12	2µM*	.	-6%	-28%	.
COc1ccc(NC(=O)c2cc3ccccc3cc2OC)cc1	8.9µM*	?	?	-24%	-23%
O=C(O)CSc1c2c(nc3cc(C(=O)Nc4ccc(F)c(Cl)c4)ccc13)CCC2	.	-3%	10%[46.1 µM]	?	-4%
Cc1ccc(C(C)C)cc1NC(=O)Nc1ccc([N+](=O)[O-])cc1	13µM*	10µM*	.	.	?
Cc1noc(C)c1C(=O)OCC(=O)c1cc(C)n(Cc2ccccc2Cl)c1C	11µM*	.	?	?	.
CCOc1cc2[nH]c(=O)n(CCCCC(=O)N3CCN(c4ccccc4)CC3)c(=O)c2cc1OCC	.	?	?	.	-29%
CCc1cccc(C)c1NC(=O)CN1C(=O)c2c(c3ccccc3n2C)C1c1ccc(OC)cc1 (stereo unspecified)	.	-10%	-8%[46.1 µM]	.	-13%
CC(C)(C)C1CCc2nc(NC(=O)Cc3cn4ccsc4n3)sc2C1 (stereo unspecified)	22µM*	?	-2%	-6%	.
CC(C)CNC(=O)N1[C@H](c2cccs2)[C@@H](C)C(=O)[C@@H](C)[C@@H]1c1cccs1	.	-16%	11%[46.1 µM]	-11%[46.1 µM]	-10%
O=C(Cn1ncc2c1-c1ccccc1OC2)N1CCN(c2ccccc2)CC1	.	-3%	.	10%[46.1 µM]	-17%
CCCS(=O)(=O)NCc1c(C)ncc2c1CCN(C(=O)c1ccc(Cl)cc1)C2	.	-6%	.	.	-6%
O=C(CN1CCCCC1)c1ccccc1	.	-7%	.	.	-13%
